Screening results from PubChem BioAssay.
GLP-1R agonist: agonists of human GLP-1 receptor | AID 624172 | P43220 | actives 0.007% (n = 380,000) | HEK293 GLP-1R CRE-luciferase, luminescence, 4-6 h; cells express a hypersensitive GLP-1R form | Potency, µM (series often up to 45.6 µM), usual class: activators
Target sequence (P43220 whole entry, looked up): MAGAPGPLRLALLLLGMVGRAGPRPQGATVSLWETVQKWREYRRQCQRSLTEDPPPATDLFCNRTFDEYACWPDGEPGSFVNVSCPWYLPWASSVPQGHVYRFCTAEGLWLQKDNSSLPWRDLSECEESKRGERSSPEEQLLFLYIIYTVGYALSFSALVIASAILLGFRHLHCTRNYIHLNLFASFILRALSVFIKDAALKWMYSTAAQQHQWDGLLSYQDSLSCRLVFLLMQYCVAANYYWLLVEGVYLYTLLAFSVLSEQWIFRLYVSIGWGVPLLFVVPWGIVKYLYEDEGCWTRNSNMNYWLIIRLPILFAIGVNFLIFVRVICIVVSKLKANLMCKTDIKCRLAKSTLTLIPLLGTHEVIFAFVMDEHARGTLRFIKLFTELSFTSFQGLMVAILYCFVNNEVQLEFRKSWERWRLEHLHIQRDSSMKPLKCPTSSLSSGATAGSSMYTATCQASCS
D3 ag: activates the human D3 dopamine receptor; P35462; D3R DiscoveRx beta-arrestin cells, luminescence, 90 min; max activation, %; actives 0.58% (n = 410,000); AID 652048; in the data active = max activation above about 30%
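Cells at 1500/well, incubated overnight, then treated with pinned compounds (dopamine as control) for 90 min at 37 degrees C. DiscoveRx reagent added for 30 - 60 minutes at room temperature; luminescence read.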
GLP1R cytotox: cytotoxicity in counter-screen for GLP-1R inverse agonists. actives 0.13% (n = 410,000). HEK293 cAMP-luciferase reporter cells, luminescence, 24 h. Potency, µM (highest dose often 38.3 µM), most hits filed as inhibitors;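 note: loss of luciferase light is scored as toxicity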
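MLSMR compounds, 24 hr on cells at 37 deg C/5% CO2; luminescence after luciferase reagent (12 min RT). Inhibition counted as the undesired cytotoxic outcome.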
D3 antag: D3 dopamine receptor (human) antagonism; actives 2.5% (n = 360,000); AID 652054; max response, negative = inhibition, %; P35462; D3R cells, DiscoveRx beta-arrestin luminescence, antagonist mode; hits give low values; in the data active = max response below about -50%; inconclusive = no clear call, values can overlap the other calls
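Cells expressing the human receptor were seeded at 1500 cells/well, incubated overnight at 37 degrees C in 5% CO2, then exposed to library compounds with dopamine controls for 90 minutes at 37 degrees C before luminescent detection.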
ClpP mod: qHTS Assay for Activators of ClpP | purified B. subtilis ClpP, FRET peptide cleavage, 20 min | Potency, µM (titrated, usually from 57.5 µM) | actives 1.9% (n = 340,000) | AID 651965, 2013; active = well fitted falling curve with a large enough effect; inconclusive = small, poorly fitted or top-dose-only effect; inactive = no such curve, though single readings can be large or run the other way; note: the source files actives as falling curves though it sought activators and does not explain the sign; nearly all actives have a fitted effect of over 65% in size
Target sequence (P80244 whole entry, looked up): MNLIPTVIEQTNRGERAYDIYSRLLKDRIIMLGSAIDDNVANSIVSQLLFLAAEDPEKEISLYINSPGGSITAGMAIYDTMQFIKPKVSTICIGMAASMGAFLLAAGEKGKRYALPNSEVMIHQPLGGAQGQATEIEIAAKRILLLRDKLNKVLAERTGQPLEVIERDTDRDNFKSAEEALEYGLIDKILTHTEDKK
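ClpP 10 microg/mL final, pH 8 Tris/KCl buffer with BSA, glycerol, Tween-20; compound pinned in; FRET-FV substrate; RT 20 min; Ex320/Em430; ΔFRET vs ADEP 5.8 microM, DMSO, no enzyme.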
GLP1R inv ag: inverse agonists of human GLP-1 receptor; HEK293 GLP-1R CRE-luciferase, luminescence, 24 h; GLP-1R form is constitutively active; Potency, µM (titrated, usually from 38.3 µM), actives largely listed as inhibitors; actives 1.6% (n = 410,000); AID 624417; note: nearly all actives have a fitted effect of over 55% in size
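Inverse agonists were sought by their lowering of basal cAMP reporter luciferase output in HEK293 cells stably carrying constitutively active human GLP-1R, after 24 h compound treatment.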
Each line names hits and unclear results; the compound was inactive in the other large screens. Only some compounds are listed: those with a hit (about 5.7% of all), similar ones and a draw of the others. Unless noted, calls come from the whole dose curve; as a rule, active = well fitted curve in the direction sought with a large enough effect; inconclusive = small, poorly fitted or top-dose-only effect, or another doubt; inactive = no such curve, though single readings can be large; an effect the other way counts as inactive or inconclusive.

CC1CCN(CCc2nc3cc(NC(=O)Nc4ccccc4)ccc3n2C)CC1	D3 antag -60
COc1ccc(-c2nnc(NC(=O)c3ccc(S(=O)(=O)N4COCC4(C)C)cc3)o2)cc1	D3 antag -64.6, GLP1R inv ag inconclusive
COc1cccc(C2NC(C)(C(=O)O)C3C(=O)N(C(C)C)C(=O)C23)c1O (stereo not given)	D3 antag -53
CCC(C)Sc1ccc(-c2nc3ccccn3c2NCc2ccccc2)cc1OC (stereo not given)	none
C[C@H]1CCC[C@]2(O[C@H](CCO)C[C@H](O)[C@H]2O)O1	D3 ag 37, GLP1R cytotox inconclusive
COC(=O)c1cc(O)cc(OC)c1C(=O)c1c(O)cc(C)cc1O	D3 ag 30
O=C(NCC(c1cccnc1)N1CCc2ccccc2C1)c1ccc(F)c(F)c1 (stereo not given)	none (no result: GLP-1R agonist, D3 antag)
CN(C(=O)COC(=O)c1ccccc1OCC(=O)Nc1ccc(Br)cc1)c1ccccc1	none (no result: GLP-1R agonist, D3 ag, GLP1R cytotox, D3 antag, GLP1R inv ag)
O=C(Nc1ccccc1Sc1ccccc1)c1cnn2c1NC(=C1CC1)C=C2C(F)F	none (no result: GLP-1R agonist, D3 ag, GLP1R cytotox, D3 antag, GLP1R inv ag)
COc1ccc(N=c2oc3cc(O)ccc3cc2C(=O)NCC2CCCO2)c(OC)c1 (stereo not given)	ClpP mod 25µM
C=CCCC1CN(CCCC)S(=O)(=O)c2c(F)cccc2O1 (stereo not given)	D3 ag 35, GLP1R inv ag inconclusive
COC(=O)c1cc(OC)c(OC)cc1NC(=O)c1c(-c2ccccc2Cl)noc1C	D3 ag 44.3, ClpP mod inconclusive
Cc1ccc(C)c(OCc2cc(C(=O)NC3CCN(Cc4ccccc4)CC3)no2)c1	D3 antag -93, GLP1R inv ag 2.2µM
Cc1c(C(=O)N2c3ccccc3Sc3ccccc32)cccc1[N+](=O)[O-]	GLP1R cytotox inconclusive, GLP1R inv ag 1.8µM
CC(C)/C=C/CN1CCN(CCCc2ccccc2)C(CCO)C1 (stereo not given)	D3 antag -63, GLP1R inv ag inconclusive
O=C(Nc1ccc2c(c1)OCO2)c1ccc2nc([C@@H]3O[C@H](CO)[C@H](O)[C@H](O)[C@H]3O)[nH]c2c1	none
COc1ccc(CN2C(=O)N(c3ccccc3)C(=O)C2c2ccccc2)cc1COc1ccc(NC(C)=O)cc1 (stereo not given)	none (no result: GLP-1R agonist, D3 ag, GLP1R cytotox, D3 antag, GLP1R inv ag)
COc1cccc2sc(Nc3nnc(-c4ccc(F)cc4)o3)nc12	GLP1R cytotox inconclusive, GLP1R inv ag inconclusive
CCNc1cc(S(=O)(=O)C(F)(F)F)ccc1N	GLP1R inv ag inconclusive
Cc1c(C(=O)Nc2cnccn2)oc2ccccc12	none
Cc1cc2c(cc1C)CSC(c1ccccc1OC(=O)C(C)(C)C)SC2	GLP1R inv ag 10µM
CCCCCCCCC(c1nc2cc(C)c(C)cc2[nH]1)n1c(=O)c(-c2ccccc2Br)nc2ccccc21 (stereo not given)	none
COC(=O)c1cc2oc(C)cc2n1CC(=O)Nc1ccc(C(C)C)cc1	none (no result: GLP-1R agonist, D3 antag)
CC(C)C[C@H]1CN([C@@H](Cc2ccccc2)CN2CCC[C@@H]2CN2C(=O)C(=O)NC[C@@H]2Cc2ccccc2)C(=O)C(=O)N1CCc1ccccc1	GLP1R cytotox inconclusive, D3 antag -65, GLP1R inv ag inconclusive
COc1ccc(OC)c(Nc2c3ccccc3nc3ccccc23)c1	D3 antag inconclusive, GLP1R inv ag 11.2µM (no result: ClpP mod)
Cc1nn2c(N3CCCC3)cc(C(C)C)nc2c1-c1ccccc1	ClpP mod 35µM
CC1=NN(/C(=N\c2nnc(C)s2)Nc2ccc(C)cc2)[C@H](c2ccc(C)cc2)S1	GLP1R inv ag 10µM
CCOC(=O)c1cc(-c2ccc(OC)cc2F)nc2c1c(C)nn2CCC#N	ClpP mod 25µM
O=C1c2ccccc2C(=O)N1CCC#Cc1ccc2cc(CCCO)oc(=O)c2c1	D3 ag 33
COc1ccc(C)cc1NC(=O)N1CCN(c2nnc(C)c3c(C)n(-c4ccccc4)nc23)CC1	none (no result: GLP-1R agonist, D3 antag)
Clc1cccc(-c2ccc(CNCCCN3CCOCC3)o2)c1	D3 antag -80, GLP1R inv ag inconclusive (no result: ClpP mod)
O=C(COC(=O)c1cc([N+](=O)[O-])ccc1N1CCOCC1)NCc1ccc(Cl)cc1Cl	GLP1R inv ag 11µM
Cc1ccc2c(c1)NC(=O)C(CC(=O)NCCCN1CCN(c3cc(Cl)ccc3C)CC1)O2 (stereo not given)	D3 antag -71.6, GLP1R inv ag inconclusive
Cc1ccc(C(=O)NNC(=O)CSc2nnc3c(n2)[nH]c2ccc(C)cc23)cc1	none
COc1cc(OC)cc(C2=Cc3ccc(OC)cc3C(CC(C)=O)N2c2ccc(C#CC3(O)CCCCC3)cc2)c1 (stereo not given)	GLP1R inv ag inconclusive
COC(=O)CN(c1ccc(F)cc1)S(=O)(=O)c1ccccc1	none
COc1ccc(OCC(O)CN2CCN(c3ccccc3)CC2)cc1 (stereo not given)	D3 antag inconclusive
CSc1ccc(-c2nc(CSCC(=O)NCCCN3CCOCC3)c(C)o2)cc1	D3 antag inconclusive, ClpP mod 35.5µM
COCCCNC(=S)Nc1cc2oc3ccccc3c2cc1OC	GLP1R cytotox inconclusive, GLP1R inv ag inconclusive
CCN(CC)S(=O)(=O)c1ccc2oc(C(=O)NC3CCCc4ccccc43)c(C)c2c1 (stereo not given)	D3 antag inconclusive, GLP1R inv ag 8.91µM
Cc1ccc(S(=O)(=O)N2CCOCC2)cc1NC(=O)COC(=O)c1ccc(Br)o1	none
Cn1c(=O)c2c(ncn2CC(=O)OCC(=O)Nc2cc(Cl)ccc2Cl)n(C)c1=O	none
O=C(c1ccccc1)C(CCc1ccccn1)CCc1ccccn1	ClpP mod 3.55µM, GLP1R inv ag inconclusive
CCOc1ccc(S(=O)(=O)N(C(C)=O)c2ccc3oc(C)c(C(=O)OC)c3c2)cc1	GLP1R inv ag inconclusive (no result: GLP-1R agonist, D3 antag)
Clc1ccc(-c2cc(CN3CCOCC3)no2)cc1	none (no result: ClpP mod)
O=C(NCc1cc(C(F)(F)F)cc(C(F)(F)F)c1)C1CC(c2ccccc2[N+](=O)[O-])=NO1 (stereo not given)	GLP1R inv ag 10µM
Cc1cc2n(n1)C(c1c[nH]c3ccccc13)Nc1ccccc1-2 (stereo not given)	ClpP mod 22.4µM
COc1cccc(-c2nc(-c3ccc4c(c3)-c3ccccc3S4(=O)=O)c(-c3ccccc3)[nH]2)c1OC	ClpP mod inconclusive
Cc1ccccc1CN1C(=O)c2ccccc2Sc2ccc(C(=O)NC3CCCC3)cc21	none (no result: GLP-1R agonist, D3 antag)
COc1ccc(NC(=O)C2CCCN2C(=O)Nc2ccc(OC)cc2)cc1 (stereo not given)	none (no result: ClpP mod)
CCC(=O)Nc1ccc2c(c1)nc(CCN1CCN(c3ccccc3)CC1)n2C	D3 antag -62
